In PubChem BioAssay (Tox21):
Several values for one entry are separate records, joined by “and”; a condition that tells them apart may be missing. Equal entries are not always repeated. Results filed as inconclusive are left out. Some compounds were tested as several samples or in several runs, with calls that do not always agree. Activity calls are given as the source filed them. Unless noted, calls come from the whole dose curve; as a rule, active = well fitted curve in the direction sought with a large enough effect in the repeat runs; inconclusive = weak or mixed curves; inactive = no such curve, though single readings can be large; an effect the other way counts as inactive or inconclusive.

Legend:
[1] = Human pregnane X receptor (PXR) small molecule agonists, qHTS cell viability counter screen (AID 1346977); note: nearly all actives have a fitted effect of over 50% in size; note: potency is the fitted concentration of half-maximal effect
In short: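 Fluorescence read-out (CellTiter-Fluor) of viability in PXR-Luc HepG2 cells, multiplexed with the luciferase agonist read. Compounds in DMSO added after 5hr plating; 24hr total exposure at 37C, 5% CO2.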

[2] = Caspase-3/7 induction in HepG2 cells by small molecules, qHTS assay (AID 1346978); note: nearly all actives have a fitted effect of over 15% in size
In short: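 Wild-type HepG2 cells (2,000/well) were settled 5 h at 37 C, 5% CO2, then exposed to compounds in DMSO for 17 h. Caspase-3/7 activity was read by luminescence 30 min after adding Caspase-Glo 3/7 reagent at room temperature.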

[3] = Caspase-3/7 induction in CHO-K1 cells by small molecules, qHTS cell viability counter screen (AID 1346979); note: nearly all actives have a fitted effect of over 35% in size; note: potency is the fitted concentration of half-maximal effect
In short: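 CHO-K1 wt, 1,500 cells/well; 5hr pre-incubation 37C/5% CO2; compound pin transfer (DMSO); 16hr exposure; CellTiter-Fluor added, 1hr, fluorescence read.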

[4] = Caspase-3/7 induction in CHO-K1 cells by small molecules, qHTS assay (AID 1346980); note: nearly all actives have a fitted effect of over 15% in size
In short: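 Wild-type cells were seeded at 1,500 per well and settled 5 hr at 37 C, 5% CO2, then exposed to DMSO-dissolved compounds for 17 hr. Caspase-Glo 3/7 reagent was added, and luminescence was read after 30min at room temperature.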

[5] = Caspase-3/7 induction in HepG2 cells by small molecules, qHTS cell viability counter screen (AID 1346981); note: nearly all actives have a fitted effect of over 30% in size; note: potency is the fitted concentration of half-maximal effect
In short: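 The parent HepG2 line is plated at 2,000 cells per well and rested 5 hr before compound pinning from DMSO stocks. Following a 16-hr treatment at 37 C, a fluorogenic live-cell substrate (CellTiter-Fluor) reports viability after 1 hr.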

[6] = biological target: Acetylcholinesterase (Homo sapiens) (UniProt P22303); test: Acetylcholinesterase (AChE) small molecule antagonists: fluorescence cell-based qHTS assay (AID 1347398; calls by dose curve; note: nearly all actives have a fitted effect of over 50% in size); conditions: Potency: AChE activity; outcome: AChE activity
Chain of Acetylcholinesterase (Homo sapiens) (P22303 whole entry, looked up): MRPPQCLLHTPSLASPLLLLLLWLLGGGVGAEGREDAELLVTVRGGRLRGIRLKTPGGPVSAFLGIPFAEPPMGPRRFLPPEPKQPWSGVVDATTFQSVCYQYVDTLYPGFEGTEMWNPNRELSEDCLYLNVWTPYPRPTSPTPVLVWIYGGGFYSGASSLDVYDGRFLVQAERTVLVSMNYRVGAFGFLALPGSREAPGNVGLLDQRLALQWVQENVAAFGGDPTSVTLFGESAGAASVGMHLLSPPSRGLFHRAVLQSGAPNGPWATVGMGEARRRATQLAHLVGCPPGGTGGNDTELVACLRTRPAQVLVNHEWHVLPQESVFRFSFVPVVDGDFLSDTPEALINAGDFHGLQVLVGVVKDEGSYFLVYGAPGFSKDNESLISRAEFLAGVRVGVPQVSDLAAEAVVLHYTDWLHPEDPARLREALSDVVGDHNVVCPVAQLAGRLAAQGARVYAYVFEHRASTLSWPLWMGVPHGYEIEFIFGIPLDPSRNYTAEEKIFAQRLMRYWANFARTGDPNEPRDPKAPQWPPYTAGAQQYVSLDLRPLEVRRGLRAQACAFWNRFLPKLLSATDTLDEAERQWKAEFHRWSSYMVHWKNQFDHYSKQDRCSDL
In short: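 Cellular AChE inhibition: SH-SY5Y cells treated with test chemical for 30 min at 37 C, then acetylthiocholine hydrolysis followed over 40 min at room temperature via thiocholine-reactive Thiolite Green fluorescence (490/520 nm).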

[7] = biological target: Cytochrome P450 2D6 (Homo sapiens) (UniProt P10635); test: Cytochrome P450 Family 2 Subfamily D Member 6 (CYP2D6) small molecule antagonists: luciferase reporter qHTS assay (AID 1671196); note: nearly all actives have a fitted effect of over 50% in size; note: potency is the fitted concentration of half-maximal effect
Chain of Cytochrome P450 2D6 (Homo sapiens) (P10635 whole entry, looked up): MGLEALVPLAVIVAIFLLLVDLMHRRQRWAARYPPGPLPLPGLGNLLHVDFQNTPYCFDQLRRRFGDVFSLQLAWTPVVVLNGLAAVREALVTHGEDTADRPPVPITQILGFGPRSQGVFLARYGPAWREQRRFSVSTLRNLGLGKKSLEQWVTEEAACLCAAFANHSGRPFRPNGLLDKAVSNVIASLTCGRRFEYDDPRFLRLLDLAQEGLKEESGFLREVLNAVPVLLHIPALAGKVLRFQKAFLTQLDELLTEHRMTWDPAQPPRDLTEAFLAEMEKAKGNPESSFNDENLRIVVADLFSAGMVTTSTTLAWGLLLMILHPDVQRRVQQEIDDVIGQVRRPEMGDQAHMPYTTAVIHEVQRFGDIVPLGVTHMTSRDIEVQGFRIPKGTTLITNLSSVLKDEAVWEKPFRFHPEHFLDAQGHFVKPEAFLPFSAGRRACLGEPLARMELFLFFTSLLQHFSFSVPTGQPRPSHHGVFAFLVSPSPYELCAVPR
In short: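 Quantitative HTS of Tox21 chemicals against CYP2D6 using a luminescent proluciferin substrate. After NADPH addition, 1 h room-temperature reaction; luminescence recorded 20 min post detection reagent.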

[8] = biological target: Cytochrome P450 2C19 (Homo sapiens) (UniProt P33261); test: Cytochrome P450 Family 2 Subfamily C Member 19 (CYP2C19) small molecule antagonists: luciferase reporter qHTS assay (AID 1671197); note: nearly all actives have a fitted effect of over 65% in size; note: potency is the fitted concentration of half-maximal effect
Chain of Cytochrome P450 2C19 (Homo sapiens) (P33261 whole entry, looked up): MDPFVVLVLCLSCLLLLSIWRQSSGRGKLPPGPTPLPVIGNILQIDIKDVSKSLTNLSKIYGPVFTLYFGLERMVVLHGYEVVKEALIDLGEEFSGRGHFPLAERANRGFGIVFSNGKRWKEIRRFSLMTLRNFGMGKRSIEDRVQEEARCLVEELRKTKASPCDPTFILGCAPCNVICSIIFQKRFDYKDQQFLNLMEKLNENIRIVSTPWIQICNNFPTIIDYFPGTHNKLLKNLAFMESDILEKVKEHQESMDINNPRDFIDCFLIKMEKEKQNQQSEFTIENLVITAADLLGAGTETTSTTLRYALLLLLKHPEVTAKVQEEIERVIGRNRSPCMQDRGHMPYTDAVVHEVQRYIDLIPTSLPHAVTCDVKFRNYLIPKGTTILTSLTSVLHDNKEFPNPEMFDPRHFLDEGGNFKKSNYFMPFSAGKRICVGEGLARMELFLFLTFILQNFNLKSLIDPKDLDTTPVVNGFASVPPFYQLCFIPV
In short: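 Relative luminescence units recorded 20 min after the detection reagent stopped a 1 h, 37C CYP2C19 reaction on proluciferin substrate, which was started by NADPH regeneration following 10 min room-temperature compound preincubation; ketoconazole positive control.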

[9] = biological target: Cytochrome P450 2C9 (Homo sapiens) (UniProt P11712); test: Cytochrome P450 Family 2 Subfamily C Member 9 (CYP2C9) small molecule antagonists: luciferase reporter qHTS assay (AID 1671198); note: nearly all actives have a fitted effect of over 50% in size; note: potency is the fitted concentration of half-maximal effect
Chain of Cytochrome P450 2C9 (Homo sapiens) (P11712 whole entry, looked up): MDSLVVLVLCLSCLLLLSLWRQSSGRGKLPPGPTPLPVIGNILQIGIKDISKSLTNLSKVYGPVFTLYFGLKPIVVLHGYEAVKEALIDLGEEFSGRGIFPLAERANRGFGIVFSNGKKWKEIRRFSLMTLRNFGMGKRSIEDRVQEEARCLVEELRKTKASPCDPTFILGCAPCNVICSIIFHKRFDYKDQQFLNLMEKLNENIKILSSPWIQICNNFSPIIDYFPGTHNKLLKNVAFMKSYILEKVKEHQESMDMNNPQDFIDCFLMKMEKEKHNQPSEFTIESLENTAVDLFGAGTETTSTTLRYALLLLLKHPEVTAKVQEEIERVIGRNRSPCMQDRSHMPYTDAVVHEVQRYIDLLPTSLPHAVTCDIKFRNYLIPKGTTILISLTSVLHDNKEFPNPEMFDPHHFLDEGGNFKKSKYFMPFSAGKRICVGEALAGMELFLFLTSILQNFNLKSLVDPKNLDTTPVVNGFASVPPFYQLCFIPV
In short: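 CYP2C9 activity was measured with a P450-Glo proluciferin substrate. Enzyme–substrate mix was held with compound for 10 min at room temperature, then NADPH regeneration solution was added for 1 h at 37C. Luciferin product was read as luminescence.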

[10] = biological target: Cytochrome P450 1A2 (Homo sapiens) (UniProt P05177); test: Cytochrome P450 Family 1 Subfamily A Member 2 (CYP1A2) small molecule antagonists: luciferase reporter qHTS assay (AID 1671199); note: nearly all actives have a fitted effect of over 50% in size; note: potency is the fitted concentration of half-maximal effect
Chain of Cytochrome P450 1A2 (Homo sapiens) (P05177 whole entry, looked up): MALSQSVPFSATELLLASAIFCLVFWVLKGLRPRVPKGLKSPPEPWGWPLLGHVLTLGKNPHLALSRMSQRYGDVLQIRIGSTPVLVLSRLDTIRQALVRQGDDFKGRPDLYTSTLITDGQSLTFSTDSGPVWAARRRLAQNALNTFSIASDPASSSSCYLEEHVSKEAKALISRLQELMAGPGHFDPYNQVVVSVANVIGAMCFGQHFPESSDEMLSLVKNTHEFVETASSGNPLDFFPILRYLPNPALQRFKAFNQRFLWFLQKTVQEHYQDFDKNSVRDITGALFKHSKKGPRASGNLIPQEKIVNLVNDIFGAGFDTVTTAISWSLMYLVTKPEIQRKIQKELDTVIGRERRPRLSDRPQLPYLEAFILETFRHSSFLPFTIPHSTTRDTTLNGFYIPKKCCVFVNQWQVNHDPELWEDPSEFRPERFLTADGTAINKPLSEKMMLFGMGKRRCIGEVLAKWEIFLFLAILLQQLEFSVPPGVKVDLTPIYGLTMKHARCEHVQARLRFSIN
In short: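 Quantitative high-throughput format using the P450-Glo CYP1A2 system. Reaction initiated by NADPH regeneration solution, 1 h at room temperature, then stopped with detection reagent; luminescence measured 20 min later.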

[11] = biological target: Voltage-gated inwardly rectifying potassium channel KCNH2 (Homo sapiens) (UniProt Q12809); test: Human Ether-a-go-go-Related Gene (hERG) channel small molecule antagonists: fluorescence cell-based qHTS assay (AID 1671200); note: nearly all actives have a fitted effect of over 50% in size; note: potency is the fitted concentration of half-maximal effect
Chain of Voltage-gated inwardly rectifying potassium channel KCNH2 (Homo sapiens) (Q12809 whole entry, looked up): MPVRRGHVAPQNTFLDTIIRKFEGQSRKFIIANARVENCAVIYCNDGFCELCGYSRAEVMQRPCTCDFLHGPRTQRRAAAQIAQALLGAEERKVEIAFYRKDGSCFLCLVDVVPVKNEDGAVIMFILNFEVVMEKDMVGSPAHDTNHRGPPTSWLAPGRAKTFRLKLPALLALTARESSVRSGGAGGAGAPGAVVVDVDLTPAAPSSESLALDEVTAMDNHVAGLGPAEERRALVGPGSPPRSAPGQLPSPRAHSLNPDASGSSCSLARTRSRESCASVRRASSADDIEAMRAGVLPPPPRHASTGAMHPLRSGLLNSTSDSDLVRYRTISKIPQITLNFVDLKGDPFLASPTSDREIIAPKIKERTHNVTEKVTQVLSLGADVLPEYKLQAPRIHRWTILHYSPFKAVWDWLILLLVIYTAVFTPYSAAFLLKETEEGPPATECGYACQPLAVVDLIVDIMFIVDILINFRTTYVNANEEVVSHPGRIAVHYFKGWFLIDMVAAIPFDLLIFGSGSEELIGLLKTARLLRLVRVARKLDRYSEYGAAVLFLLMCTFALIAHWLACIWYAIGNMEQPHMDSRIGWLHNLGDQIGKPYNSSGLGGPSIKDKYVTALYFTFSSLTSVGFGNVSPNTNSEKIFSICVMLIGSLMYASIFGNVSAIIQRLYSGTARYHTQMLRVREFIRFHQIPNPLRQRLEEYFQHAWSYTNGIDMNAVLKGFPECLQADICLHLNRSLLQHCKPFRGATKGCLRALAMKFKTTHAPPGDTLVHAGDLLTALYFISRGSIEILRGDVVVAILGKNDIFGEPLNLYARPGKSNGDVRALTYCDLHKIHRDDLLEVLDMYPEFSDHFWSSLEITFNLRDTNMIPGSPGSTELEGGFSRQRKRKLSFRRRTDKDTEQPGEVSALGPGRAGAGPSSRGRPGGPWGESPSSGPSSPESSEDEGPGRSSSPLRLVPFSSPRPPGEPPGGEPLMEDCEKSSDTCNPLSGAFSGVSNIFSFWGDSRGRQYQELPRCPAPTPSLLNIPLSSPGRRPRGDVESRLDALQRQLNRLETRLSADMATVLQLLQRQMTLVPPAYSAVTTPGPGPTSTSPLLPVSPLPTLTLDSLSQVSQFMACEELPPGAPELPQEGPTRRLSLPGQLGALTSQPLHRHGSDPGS
In short: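 Read-out: thallium influx as a surrogate for potassium, tracked as fluorescence (480 nm ex/540 nm em) every second for 2 min after Stimulus Buffer addition in dye-loaded hERG-U2OS cells.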

[12] = biological target: Cytochrome P450 3A4 (Homo sapiens) (UniProt P08684); test: Cytochrome P450 Family 3 Subfamily A Member 4 (CYP3A4) small molecule antagonists: luciferase reporter qHTS assay (AID 1671201); note: nearly all actives have a fitted effect of over 50% in size; note: potency is the fitted concentration of half-maximal effect
Chain of Cytochrome P450 3A4 (Homo sapiens) (P08684 whole entry, looked up): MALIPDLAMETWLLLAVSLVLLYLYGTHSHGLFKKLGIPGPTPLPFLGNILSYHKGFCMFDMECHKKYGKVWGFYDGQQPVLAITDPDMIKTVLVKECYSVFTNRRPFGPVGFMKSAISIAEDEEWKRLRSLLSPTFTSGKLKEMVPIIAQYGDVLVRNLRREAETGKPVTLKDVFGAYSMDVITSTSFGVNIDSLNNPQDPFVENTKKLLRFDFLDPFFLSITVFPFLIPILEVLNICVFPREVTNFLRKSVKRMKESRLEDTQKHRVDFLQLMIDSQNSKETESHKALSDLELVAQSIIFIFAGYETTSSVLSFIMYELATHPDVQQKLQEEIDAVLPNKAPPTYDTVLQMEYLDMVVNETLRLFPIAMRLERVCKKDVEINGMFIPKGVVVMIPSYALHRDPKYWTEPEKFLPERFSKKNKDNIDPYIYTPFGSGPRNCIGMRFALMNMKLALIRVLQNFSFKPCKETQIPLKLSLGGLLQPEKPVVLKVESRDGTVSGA
In short: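 Luminescent readout (RLU) proportional to CYP3A4 activity, from luciferin generated off a proluciferin substrate. Enzyme–substrate mix plus compound 10 min at room temp, NADPH regeneration 1 h, detection reagent 20 min.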

[13] = biological target: Nuclear receptor subfamily 1 group I member 2 (Homo sapiens) (UniProt O75469); test: Human pregnane X receptor (PXR) small molecule agonists, qHTS assay (AID 1346982); note: nearly all actives have a fitted effect of over 35% in size; note: potency is the fitted concentration of half-maximal effect
Chain of Nuclear receptor subfamily 1 group I member 2 (Homo sapiens) (O75469 whole entry, looked up): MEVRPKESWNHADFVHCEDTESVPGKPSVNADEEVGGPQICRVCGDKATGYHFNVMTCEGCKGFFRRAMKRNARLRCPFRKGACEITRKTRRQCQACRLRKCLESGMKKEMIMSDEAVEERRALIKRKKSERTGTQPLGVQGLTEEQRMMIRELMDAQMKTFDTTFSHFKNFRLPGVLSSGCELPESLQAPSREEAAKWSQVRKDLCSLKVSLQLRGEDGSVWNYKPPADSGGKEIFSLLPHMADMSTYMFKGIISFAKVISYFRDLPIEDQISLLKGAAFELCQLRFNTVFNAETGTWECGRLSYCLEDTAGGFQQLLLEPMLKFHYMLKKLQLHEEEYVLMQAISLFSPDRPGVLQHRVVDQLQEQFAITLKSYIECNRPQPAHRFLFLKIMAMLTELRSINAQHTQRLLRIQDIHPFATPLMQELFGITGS
In short: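 After plating in 5% charcoal-stripped FBS and a 5 hr rest, PXR-Luc HepG2 cells received compounds in DMSO. Following 24 hr at 37 C, ONE-Glo was added and light output read.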

[14] = biological target: Acetylcholinesterase (Homo sapiens) (UniProt P22303); test: Acetylcholinesterase (AChE) small molecule antagonists: colormetric cell-based qHTS assay (AID 1347395; calls by dose curve; note: nearly all actives have a fitted effect of over 30% in size)
In short: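 SH-SY5Y cells; cpd 30 min 37 C; + DTNB/acetylthiocholine, 90 min 37 C; colorimetric thiocholine read; qHTS.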

[15] = biological target: Acetylcholinesterase (Homo sapiens) (UniProt P22303); test: Acetylcholinesterase (AChE) small molecule antagonists: enzyme-based qHTS assay (AID 1347397; calls by dose curve; note: nearly all actives have a fitted effect of over 55% in size); conditions: Potency: AChE enzyme activity inhibition; outcome: AChE enzyme activity inhibition
In short: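 Tox21 library chemicals are tested in qHTS format against recombinant human AChE. The enzyme, dispensed at 50 mU/mL, sits with compound for 30 min at room temperature. A DTNB–acetylthiocholine cocktail follows, and colour is read after 10 min.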

[16] = biological target: Acetylcholinesterase (Homo sapiens) (UniProt P22303); test: Acetylcholinesterase (AChE) small molecule antagonists: enzyme-based qHTS assay with human liver microsomes (AID 1347399; calls by dose curve; note: nearly all actives have a fitted effect of over 60% in size); conditions: Potency: qHTS inhibition; outcome: qHTS inhibition
In short: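 Recombinant human AChE (50 mU/mL in the enzyme mix) and human liver microsomes (0.25 mg/mL final) were preincubated with compound and NADPH (0.25 mg/mL final) for 30 min at 37 C. Acetylthiocholine/DTNB was then added; thiocholine was read colorimetrically after 10 min at room temperature.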

Measured: Potency

COP(=O)(OC)OC(Br)C(Cl)(Cl)Br (centres undefined)
active: [3] 61.2 µM | [7] 40 µM and 39.9 µM | [8] 7.98 µM and 17.8 µM | [9] 25.2 µM and 22.4 µM | [10] 35.6 µM
79.8 µM (active) and inactive: [12]
inactive: [1] | [2] | [4] | [5] | [6] | [11]

Clc1ccc(Cl)c(Cl)c1
inactive: [1] | [2] | [3] | [4] | [5] | [11]

CCCBr
not listed: [4] | [7] | [11] | [12]
inactive: all other assays above

OCC1CO1 (centres undefined)
not listed: [4] | [11]
inactive: all other assays above

NC(=O)CF
not listed: [4] | [7]
inactive: all other assays above

C=CC(=O)NC(C)(C)CC(C)=O
active: [7] 35.6 µM
not listed: [4] | [11]
inactive: all other assays above

O=C1c2ccccc2C(=O)N1SC(Cl)(Cl)Cl
inactive: [2] | [14] | [15] | [6] | [16] | [7]
active: [1] 39.8 µM and 17.2 µM | [3] 4.27 µM and 5.45 µM | [5] 24.3 µM | [13] 6.03 µM | [8] 78.5 µM and 20 µM | [9] 24.8 µM and 11.2 µM | [10] 24.8 µM and 22.4 µM | [11] 24.2 µM and 38.9 µM

CCCN(CCC)C(=O)Cc1c(-c2ccc(Cl)cc2)nc2ccc(Cl)cn12
inactive: [1] | [2] | [4] | [14] | [15] | [6]
active: [3] 33.5 µM | [9] 9.77 µM | [10] 16.2 µM

C[N+]1(CCF)[C@@H]2CC[C@H]1CC(OC(=O)C(O)(c1ccccc1)c1ccccc1)C2 (some centres undefined)
active: [7] 17.4 µM
not listed: [6] | [13]
inactive: all other assays above
